Results filed as inconclusive are left out. Entries that show only a call come without a potency. The source made the active and inactive calls. Calls come from the whole dose curve; as a rule, active = well fitted curve in the direction sought with a large enough effect; inconclusive = small, poorly fitted or top-dose-only effect, or another doubt; inactive = no such curve, though single readings can be large; an effect the other way counts as inactive or inconclusive.
Biological target: phosphoglycerate mutase (Leishmania major) (UniProt Q4Q090)
Assay: qHTS Validation Assay to Find Inhibitors of Phosphoglycerate Mutase (AID 504548)
Details: biochemical enzyme activity; series mostly up to 57.5 µM
Summary of the method: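 Luminescent end-point read-out via Kinase-GloPlus after a 10-minute development. Reaction: 1.25nM Leishmania major PGAM with substrate and compound, 45 minutes at room temperature in TEA buffer (pH 7.6) with MgCl2 and Tween-20.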

Chain of phosphoglycerate mutase (Leishmania major) (Q4Q090 1-553): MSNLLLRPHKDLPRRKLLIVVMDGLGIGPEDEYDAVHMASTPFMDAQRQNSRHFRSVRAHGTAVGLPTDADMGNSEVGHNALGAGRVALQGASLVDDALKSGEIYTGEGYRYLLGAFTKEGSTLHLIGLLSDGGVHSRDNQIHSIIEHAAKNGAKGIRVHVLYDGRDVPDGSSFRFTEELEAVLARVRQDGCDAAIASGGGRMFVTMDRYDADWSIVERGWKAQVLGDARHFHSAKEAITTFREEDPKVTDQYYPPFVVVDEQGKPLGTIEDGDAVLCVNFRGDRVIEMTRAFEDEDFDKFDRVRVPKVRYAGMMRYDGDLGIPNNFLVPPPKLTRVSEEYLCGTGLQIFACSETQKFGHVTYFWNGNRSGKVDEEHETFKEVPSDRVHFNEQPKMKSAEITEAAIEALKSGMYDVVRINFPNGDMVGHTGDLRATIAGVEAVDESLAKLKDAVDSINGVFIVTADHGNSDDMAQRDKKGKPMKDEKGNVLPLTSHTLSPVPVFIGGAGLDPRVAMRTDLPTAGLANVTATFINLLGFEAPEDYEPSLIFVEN

Structure (SMILES)	outcome
O=C(O)c1nn(Cc2ccc(Cl)cc2Cl)c2ccccc12	inactive
NC(=O)CN1CCCC1=O	inactive
COC(=O)C1=CCCN(C)C1	inactive
COc1ccc(C(=O)N2CCCC2=O)cc1	inactive

Test system: not listed separately
Assay: Inducers of the Endoplasmic Reticulum Stress Response (ERSR) in human glioma: Validation (AID 504836)
Details: human glioma cells, ER stress response reporter; series mostly up to 38.3 µM
Summary of the method: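 ERSR induction read as luciferase luminescence (Bright-Glo, 10 min at room temperature) in stably transfected human U87-MG glioma cells exposed to compounds for 16 h, using GRP78 as sensor.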

Structure (SMILES)	outcome
O=C(O)c1nn(Cc2ccc(Cl)cc2Cl)c2ccccc12	inactive
CN1CCC(=C2c3ccccc3CC(=O)c3sccc32)CC1	inactive
NS(=O)(=O)c1cc2c(cc1Cl)NCNS2(=O)=O	inactive
CN(C)CCCN1c2ccccc2Sc2ccccc21	inactive
CCc1cccc(N(C)C(N)=Nc2cccc3ccccc23)c1	inactive
CN(C)C/C=C(/c1ccc(Br)cc1)c1cccnc1	inactive
O=C(O)CCc1nc(-c2ccccc2)c(-c2ccccc2)o1	inactive
NC(=O)CN1CCCC1=O	inactive
CCOC(=O)Nc1ccc(NCc2ccc(F)cc2)nc1N	inactive
CCOC(=O)C1=C[C@]2(CC)CCCN3CCc4c(n1c1ccccc41)[C@@H]32	inactive
Cc1ccc(=O)n(-c2ccccc2)c1	inactive
Cc1ccc(N(CC2=NCCN2)c2cccc(O)c2)cc1	inactive
Fc1ccc(C(c2ccc(F)cc2)N2CCN(C/C=C/c3ccccc3)CC2)cc1	inactive
CN(C)CCOC(c1ccccc1)c1ccccc1	inactive
CC(N)C(=O)OC(C)(C)Cc1ccc(Cl)cc1 (stereo not given)	inactive
CCn1ccnc1CC1COc2ccccc2O1 (stereo not given)	inactive
CC1=C(CC(=O)O)c2cc(F)ccc2/C1=C\c1ccc(S(C)(=O)=O)cc1	inactive
C[C@]12CCC(=O)C=C1CC[C@@H]1[C@@H]2CC[C@@]2(C)[C@H]1CC[C@]2(O)C(=O)CO	inactive
OCCN1CCN(CCCN2c3ccccc3C=Cc3ccccc32)CC1	inactive
Nc1ccn([C@H]2CC[C@@H](CO)O2)c(=O)n1	inactive

Structure (SMILES)	outcome
COc1ccccc1N1CCN(CC(O)COc2cccc3ccccc23)CC1 (stereo not given)	inactive
O=C(CCCN1CCC(O)(c2cccc(C(F)(F)F)c2)CC1)c1ccc(F)cc1	inactive
CCN(CC)CCOCCOC(=O)C1(c2ccccc2)CCCC1	inactive
COc1ccc(CCN(C)CCCC(C#N)(c2cc(OC)c(OC)c(OC)c2)C(C)C)cc1OC (stereo not given)	inactive
COC(=O)[C@@H](N)Cc1ccc(O)c(O)c1	inactive
COc1ccc2c(c1)c(CC(=O)O)c(C)n2C(=O)c1ccc(Cl)cc1	inactive
Clc1ccccc1C(c1ccccc1)(c1ccccc1)n1ccnc1	inactive
COc1cc2c(cc1OC)-c1cc(=Nc3c(C)cc(C)cc3C)n(C)c(=O)n1CC2	inactive
c1cc(CN2CCCCC2)cc(OCCCNc2nc3ccccc3s2)c1	inactive
Cc1nc2sccn2c(=O)c1CCN1CCC(=C(c2ccc(F)cc2)c2ccc(F)cc2)CC1	inactive
NCCc1cnc[nH]1	inactive
COc1ccc(C(=O)N2CCCC2=O)cc1	inactive
COCC(=O)O[C@]1(CCN(C)CCCc2nc3ccccc3[nH]2)CCc2cc(F)ccc2[C@@H]1C(C)C	inactive
CC(C(=O)O)c1ccc(CC2CCCC2=O)cc1 (stereo not given)	inactive
CCN(CC)CCCN(c1ccccc1)C1Cc2ccccc2C1	inactive
CCC(=O)c1ccc2c(c1)N(CCCN(C)C)c1ccccc1S2	inactive
OCc1cc(C(O)CNCCCCCCOCCCCc2ccccc2)ccc1O (stereo not given)	inactive
C[C@]12CCC(=O)C=C1CC[C@@H]1[C@@H]2[C@@H](O)C[C@@]2(C)[C@H]1CC[C@]2(O)C(=O)CO	inactive
CC(C)(C)c1ccc(C(O)CCCN2CCC(C(O)(c3ccccc3)c3ccccc3)CC2)cc1 (stereo not given)	inactive

Biological target: Ubiquitin carboxyl-terminal hydrolase 1 (Homo sapiens) (UniProt O94782)
Assay: Inhibitors of USP1/UAF1: Pilot qHTS (AID 504865);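 note: rhodamine fluorescence freed from ubiquitin-rhodamine substrate followed over time; top concentration of the series differs between compounds; nearly all actives have a fitted effect of over 35% in size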
Details: purified USP1/UAF1, Ub-rhodamine cleavage fluorescence; series mostly up to 114 µM
Summary of the method: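 Deubiquitinase activity followed as kinetic rhodamine fluorescence release from 150 nM Ub-Rho. 1 nM USP1/UAF1 with compound, after 15 min room-temperature preincubation, in HEPES pH 7.8 buffer containing TCEP, EDTA, BSA and Tween-20.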

Chain of Ubiquitin carboxyl-terminal hydrolase 1 (Homo sapiens) (O94782 whole entry, looked up): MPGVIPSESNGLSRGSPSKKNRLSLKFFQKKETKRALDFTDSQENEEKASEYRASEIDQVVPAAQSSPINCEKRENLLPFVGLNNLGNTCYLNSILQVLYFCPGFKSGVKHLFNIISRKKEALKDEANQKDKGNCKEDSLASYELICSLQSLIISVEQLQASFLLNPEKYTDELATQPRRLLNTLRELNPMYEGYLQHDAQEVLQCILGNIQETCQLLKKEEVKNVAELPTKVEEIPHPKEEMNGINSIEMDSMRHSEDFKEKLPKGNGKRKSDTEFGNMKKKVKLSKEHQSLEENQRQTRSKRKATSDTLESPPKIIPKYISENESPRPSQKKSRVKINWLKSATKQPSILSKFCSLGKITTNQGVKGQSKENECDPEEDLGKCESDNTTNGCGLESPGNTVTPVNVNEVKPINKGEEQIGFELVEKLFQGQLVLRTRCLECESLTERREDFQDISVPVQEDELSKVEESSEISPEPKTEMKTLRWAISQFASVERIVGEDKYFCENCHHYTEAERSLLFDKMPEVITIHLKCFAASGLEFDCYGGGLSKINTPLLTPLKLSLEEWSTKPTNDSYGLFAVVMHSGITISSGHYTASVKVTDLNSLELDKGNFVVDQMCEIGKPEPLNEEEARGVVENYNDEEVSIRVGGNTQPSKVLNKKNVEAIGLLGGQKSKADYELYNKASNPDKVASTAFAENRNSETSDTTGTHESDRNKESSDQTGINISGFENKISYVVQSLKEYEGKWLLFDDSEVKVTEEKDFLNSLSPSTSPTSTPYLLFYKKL

Structure (SMILES)	Potency
O=C(O)c1nn(Cc2ccc(Cl)cc2Cl)c2ccccc12	inactive
NC(=O)CN1CCCC1=O	inactive
COC(=O)C1=CCCN(C)C1	inactive
COc1ccc(C(=O)N2CCCC2=O)cc1	inactive

Test system: not listed separately
Assay: qHTS for Inhibitors of ATXN expression: Validation of Cytotoxic Assay (AID 588349)
Details: cytotoxicity counter-screen for ATXN expression inhibitors, cell viability; series mostly up to 57.1 µM
Summary of the method: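 Cytotoxicity counter-screen: HEK293 cells exposed to compound titrations, 72 hr, 37 degrees C. Read-out is intracellular ATP (CellTiter Glo luminescence) as a viability measure.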

Structure (SMILES)	outcome
O=C(O)c1nn(Cc2ccc(Cl)cc2Cl)c2ccccc12	inactive
NC(=O)CN1CCCC1=O	inactive
COC(=O)C1=CCCN(C)C1	inactive
COc1ccc(C(=O)N2CCCC2=O)cc1	inactive

Test system: not listed separately
Assay: qHTS for Inhibitors of ATXN expression: Validation (AID 588378); note: nearly all actives have a fitted effect of over 75% in size
Details: cell-based ATXN2 expression reporter assay, luminescence; series mostly up to 57.1 µM
From the text: Spinocerebellar ataxia type 2 (SCA2) is a multisystem neurodegenerative disease caused by a dominantly-acting mutation leading to expansion of a polyQ domain in the ataxin-2 protein (ATXN2). SCA2 patients develop progressive ataxia and later lose function in other neuronal systems. Prominent parkinsonian signs develop in some patients. Similar to many neurodegenerative disorders, no symptomatic or disease-modifying treatments are known.
The primary objective of project is to identify compounds inhibiting ATXN2 expression and to test them for efficacy in SCA2 mouse models. To this end, in a collaboration between Dr. Daniel Scoles and scientists at NCGC, a cell-based assay adapted to high-throughput screening has been developed to screen the NIH Molecular Libraries Small Molecule Repository (MLSMR).
NIH Chemical Genomics Center [NCGC]
NIH Molecular Libraries Probe Centers Network [MLPCN]
Assay Submitter (PI): Stefan Pulst and Daniel Scoles, University of Utah
4 ul of HEK293-ATXN2-FFLuc cell suspension (TBD cells/microL in phenol-red free DMEM) are dispensed into Greiner white solid bottom 1536-well assay plates, yielding a final well density of TBD cells/well. Plates are incubated for 2 hrs at 37 degrees C in 5% humidified CO2 to allow cell attachment. Compounds are then transferred via Kalypsys pin tool equipped with 1536-pin array (10nl slotted pins, V&P Scientific, San Diego, CA). In addition, duplicate serial dilutions of the control compounds ChemBridge 5553825, a previously identified ATXN2 expression inhibitor, and a known luciferase inhibitor, are pin-transferred. After incubation at 37 degrees C in 5% humidified CO2 for 24 hrs, CellTiter-Fluor reagent (1 ul) (Promega, Madison, WI) is then added and plates are incubated for 30 minutes, before being transferred to a ViewLux high-throughput CCD imager (PerkinElmer), wherein single end-point fluorescence measurements are acquired using the 405 nm excitation/525 nm emission filter set to assess cell viability. Next, Bright-Glo luciferase substrate detection reagent (3 ul) (Promega, Madison, WI) is added to each well and incubated for an additional 5 minutes. Luminescence is then measured on the ViewLux imager equipped with a clear emission filter using a 2 sec exposure.

Structure (SMILES)	Potency
O=C(O)c1nn(Cc2ccc(Cl)cc2Cl)c2ccccc12	inactive
NC(=O)CN1CCCC1=O	inactive
COC(=O)C1=CCCN(C)C1	inactive
COc1ccc(C(=O)N2CCCC2=O)cc1	inactive
